Records with an inconclusive call do not appear. Active and inactive are the calls of the source. Unless noted, the call rests on the fitted dose curve; in most records, active means well fitted curve in the direction sought with a large enough effect; inconclusive means small, poorly fitted or top-dose-only effect, or another doubt; inactive means no such curve, though single readings can be large; an effect the other way counts as inactive or inconclusive.
Tests used:
[1] = target: Aldehyde dehydrogenase, mitochondrial (Homo sapiens) (UniProt P05091); experiment: qHTS for Inhibitors of the Aldehyde Dehydrogenase Family (ALDH2) Confirmatory screens (AID 2061303; active means well fitted inhibition curve with a large enough effect; title and protocol of this record describe different tests; further: nearly all actives have a fitted effect of over 45% in size; further: potency means the concentration at half of the fitted maximal effect)
[2] = target: Aldehyde dehydrogenase, mitochondrial (Homo sapiens) (UniProt P05091); experiment: qHTS for Inhibitors of the Aldehyde Dehydrogenase Family (ALDH2) Primary screen (AID 2061308); further: nearly all actives have a fitted effect of over 55% in size; further: potency means the concentration at half of the fitted maximal effect
[3] = target: Retinaldehyde dehydrogenase 3 (Homo sapiens) (UniProt P47895); experiment: qHTS for Inhibitors of the Aldehyde Dehydrogenase Family (ALDH1A3) Confirmatory screens (AID 2061311); further: nearly all actives have a fitted effect of over 60% in size; further: potency means the concentration at half of the fitted maximal effect
[4] = target: Retinal dehydrogenase 2 (Homo sapiens) (UniProt O94788); experiment: qHTS for Inhibitors of the Aldehyde Dehydrogenase Family (ALDH1A2) Confirmation screens (AID 2061314); further: nearly all actives have a fitted effect of over 65% in size; further: potency means the concentration at half of the fitted maximal effect
[5] = target: Aldehyde dehydrogenase 1A1 (Homo sapiens) (UniProt P00352); experiment: qHTS for Inhibitors of the Aldehyde Dehydrogenase Family (ALDH1A1) Confirmatory screens (AID 2061316); further: nearly all actives have a fitted effect of over 65% in size; further: potency means the concentration at half of the fitted maximal effect
[6] = target: Retinaldehyde dehydrogenase 3 (Homo sapiens) (UniProt P47895); experiment: qHTS for Inhibitors of the Aldehyde Dehydrogenase Family (ALDH1A3) Primary screen (AID 2061315)

Measured: Potency

Cc1cc(C)nc(NC(=S)N2CCN(c3cccc4ccncc34)CC2)c1
active: [1] 12.7 µM | [2] 3.16 µM | [3] 11.3 µM | [4] 10.1 µM | [5] 4 µM

Brc1ccc(-c2csc(N3CCC(c4nn[nH]n4)CC3)n2)cc1
not listed: [5]
inactive: all other assays above

C#Cc1nc(Nc2cccc(Cl)c2)nc(NC2CCCC2)n1
active: [1] 31.6 µM | [3] 14.1 µM | [4] 8.91 µM
inactive: [2] | [6]

O=C1CCCC2=C1C(c1[nH]ncc1Cl)NC(=NCc1ncc[nH]1)N2 (stereo not drawn)
inactive: all assays above

O=C1CC(c2ccccc2)CC2=C1C1(CCCC1)N=C(Nc1nc3ccccc3o1)N2 (stereo not drawn)
inactive: all assays above

O=C(/C=C/c1ccc([N+](=O)[O-])o1)Nc1cccc([S+](=O)([O-])Nc2ccccc2F)c1
active: [4] 7.98 µM | [5] 7.98 µM
inactive: all other assays above

COc1ccc([N+](=O)[O-])c(S(=O)(=O)c2ccc(Cl)cc2)n1
active: [1] 5.04 µM | [2] 1.78 µM | [3] 10 µM | [4] 15.8 µM | [5] 1.27 µM

COc1cc(O)c(C(CC(=O)N2CCCC(C(C)C)C2)c2ccc3c(c2)OCO3)c(OC)c1 (stereo not drawn)
not listed: [5]
inactive: all other assays above

COc1ccc([N+](=O)[O-])c(S(=O)(=O)c2ccccc2)n1
active: [1] 17.8 µM | [2] 4.47 µM | [3] 5.65 µM | [4] 15.8 µM | [5] 2.01 µM

N#CC1CCN(c2nc(-c3ccc(Br)cc3)cs2)CC1
not listed: [5]
inactive: all other assays above

Cc1c(P(=O)(c2ccccc2)c2ccccc2)c2ccccc2n1C
active: [3] 7.12 µM | [5] 10.1 µM
inactive: all other assays above

O=C1Nc2ccccc2/C1=C\c1ccc(C(=O)O)cc1
inactive: all assays above

NC(=O)C1CCN(c2ncc(-c3cccc(N4CCCC4)c3)s2)CC1
inactive: [2] | [6]
active: [1] 12.7 µM | [3] 7.98 µM | [4] 11.3 µM | [5] 3.57 µM

Cc1ccc(S(=O)(=O)c2ccc([N+](=O)[O-])cn2)cc1
active: [1] 2 µM | [2] 2 µM | [3] 4.47 µM | [4] 1.13 µM | [5] 0.634 µM

NC(=O)N1CCN(c2nc(-c3ccc(Br)cc3)cs2)CC1
inactive: all assays above

CN1CCN(c2cccc(CNc3nn4c(=O)c5ccccc5nc4s3)c2)CC1
active: [4] 25.2 µM
not listed: [5]
inactive: all other assays above

O=C1Nc2ccccc2/C1=C\c1ccc(O)c(F)c1
inactive: [6] | [5]
active: [1] 0.224 µM | [2] 2.51 µM | [3] 15.8 µM | [4] 5.65 µM

Cc1cnc(-c2ccccc2C(C)O)nc1NCC1CCN(c2cccnc2)CC1 (stereo not drawn)
active: [4] 12.7 µM
not listed: [5]
inactive: all other assays above

O=C(CN1C(=O)CC(c2ccco2)Sc2ccccc21)Nc1ccccc1F (stereo not drawn)
active: [5] 2.52 µM
inactive: all other assays above

COc1cccc(-c2no[n+]([O-])c2C#N)c1
active: [4] 10.1 µM
inactive: all other assays above

CC(=O)NC(c1ccco1)c1cc(Cl)c2ccc(N3CCCCC3)nc2c1O (stereo not drawn)
inactive: [2] | [6]
active: [1] 10.1 µM | [3] 11.3 µM | [4] 1.59 µM | [5] 2.25 µM

COc1ccc(C2=Nn3c(nnc3-c3ccccc3O)SC2)cc1
not listed: [5]
inactive: all other assays above

CC(C)(C)OC(=O)NC1CCN(c2nc(-c3ccc(Br)cc3)cs2)CC1
inactive: all assays above

Cc1cc(C)nc(NC(=S)N2CCN(c3ccc4nsnc4c3)CC2)c1
active: [1] 8.96 µM | [2] 7.94 µM | [3] 1.13 µM | [4] 6.34 µM | [5] 1.79 µM

N#Cc1cc(C2=Nc3ccc(Br)cc3NC(=O)C2)ccn1
inactive: all assays above

Reference: PubChem BioAssay (NCATS)
